High-throughput results as filed in PubChem BioAssay.
NR5A2 inv ag = inverse agonists of human LRH-1 (NR5A2). O00482. HEK293T StAR-luciferase reporter, LRH-1 transfected, 24 h. inhibition, % at 3.6 µM. 360,000 tested, 0.13% active. AID 602396;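 active means inhibition above the mean inhibition of all tested compounds plus 3 SD, cut at about 73% in these data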;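 further: 0% = DMSO wells and 100% = reporter-only cells lacking LRH-1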
NR2F2 inh = inhibitors of human COUP-TFII (NR2F2) | inhibition, % at 8.6 µM | P24468 | HEK293T NGFI-A luciferase reporter, luminescence | AID 686940 | 370,000 tested, 0.7% active;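 active means inhibition above a per-plate cutoff, mean inhibition of test wells between control levels plus 3 SD, cut at about 38% in these data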;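 further: cells cotransfected with COUP-TFII expression vector driving the NGFI-A reporter; 0% = median of COUP-TF2 test wells and 100% = reporter-only cells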
NCOA3 inh = human NCOA3 inhibition | AID 588352 | 360,000 tested, 0.17% active | inhibition, % at 3.6 µM | HEK293 GAL4-SRC3 luciferase reporter, luminescence | Q9Y6Q9;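 active means inhibition above a per-campaign cutoff, the mean of all compounds plus 3 SD, cut at about 60% in these data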;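 further: 0% = DMSO-treated cells and 100% = gossypol-treated cells at 36 µM; higher means less SRC3-driven luciferase light from the GAL4 reporter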
SRC1 inh = human NCOA1 inhibition. HEK293 GAL4-SRC1 luciferase reporter, luminescence. inhibition, % at 3.6 µM. 360,000 tested, 0.12% active. AID 588354;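 active means inhibition above the campaign mean plus 3 SD, with each screening campaign given its own cutoff, cut at about 60% in these data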;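 further: 0% = DMSO treated cells and 100% = gossypol at 36 µM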
NCOA2 inhibitor = inhibits human steroid receptor coactivator 2; Q15596; HEK293 GAL4-SRC2 luciferase reporter, luminescence; inhibition, % at 9 µM; 370,000 tested, 0.17% active;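 active means inhibition above the mean inhibition of all tested compounds plus 3 SD, set per campaign, cut at about 52% in these data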;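 further: 0% = DMSO treated cells and 100% = cells given Gossypol at 36 µM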
GalR3 antagonist = human GalR3 antagonism; O60755; HEK293 GalR3-CNG cAMP membrane potential fluorescence; galR3 body fused to GalR1 C-terminus; inhibition, % at 3 µM; 360,000 tested, 0.44% active; AID 651719;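 active means inhibition above the screen-wide average plus 3 SD, cut at about 13% in these data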;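 further: forskolin and galanin both at EC90 stimulate the cells; cAMP rise reported by CNG channel membrane potential dye signal; 0% = forskolin plus galanin with DMSO and 100% = forskolin alone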
Target sequence (O60755 1-299 limits assumed): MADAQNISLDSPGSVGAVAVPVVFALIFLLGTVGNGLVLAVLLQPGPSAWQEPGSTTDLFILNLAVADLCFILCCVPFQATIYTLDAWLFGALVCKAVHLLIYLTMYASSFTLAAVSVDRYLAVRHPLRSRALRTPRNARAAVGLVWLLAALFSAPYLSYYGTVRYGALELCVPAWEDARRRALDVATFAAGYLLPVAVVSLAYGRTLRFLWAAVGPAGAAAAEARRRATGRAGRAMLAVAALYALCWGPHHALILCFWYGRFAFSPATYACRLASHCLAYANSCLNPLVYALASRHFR
VP16 Luc counter = VP16 inhibition counter-screen for COUP-TFII; shares compounds with NR2F2 inh; HEK293 Gal4-VP16 luciferase reporter, luminescence; inhibition, % at 8.5 µM; 2,500 tested, 25% active; AID 687007; in the data active means inhibition above about 13%
COUP-TFII conf = confirmation of human COUP-TFII (NR2F2) inhibitors; inhibition, % at 8.5 µM; 2,500 tested, 45% active; AID 687008; shares compounds with NR2F2 inh; HEK293 NGFI-A luciferase reporter, luminescence;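 active means mean inhibition over three repeats above a set limit taken from the earlier primary screen, cut at about 38% in these data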;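 further: 100% = cells given the luciferase reporter alone without the COUP-TF2 vector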
The depositor's hits bear a star; . = not tested or not shown. Compounds with a hit are over-represented: about 1.1% of the library has one in this group of screens.

SMILES	NR5A2 inv ag	NR2F2 inh	NCOA3 inh	SRC1 inh	NCOA2 inhibitor	GalR3 antagonist	VP16 Luc counter	COUP-TFII conf
CC(C)(C)c1ccc(-c2noc(CCC(=O)Nc3cccnc3)n2)cc1	36.9	77.8*	41.1	20.6	79.7*	-9.9	58.6*	76.6*
O=C(NNC1=Nc2ccccc2SC1)c1ccccc1F	-21.7	38.1*	7.7	-29.4	9.3	-3.8	-38.8	8.8
O=C(N/N=C/c1ccccc1C(=O)O)c1ccc(COc2cccc3cccnc23)cc1	12.8	7.3	-7.7	-1.1	-10.3	-4.5	.	.
O=C(NCC1CCCO1)C(c1cccs1)N(Cc1ccccc1Cl)C(=O)c1ccc(-c2ccccc2)[nH]1 (stereo not drawn)	-7.8	-2.4	8.6	-5.4	-25.5	-5.9	.	.
CN(C)c1cc[n+](Cc2c(Cl)cccc2Cl)cc1	45.9	47.0*	22.6	5.7	-0.1	-0.7	4.8	34.0
Cc1cnc(NC(=O)CCNC(=O)c2ccccc2Cl)s1	-13.1	-19.9	2.2	-5.1	-40.2	-2.8	.	.
CC(C)(Oc1ccc(Cl)cc1)C(=O)Nc1ccc2oc(=O)ccc2c1	12.4	-6.4	-27.7	-12.1	-7.8	-4.3	.	.
COc1ccc(/C=C/C(=O)c2c(C)cc(C)[nH]c2=O)c2ccccc12	19.6	27.2	-2.7	-5.3	10.4	-11.4	.	.
Cc1ccc(S(=O)(=O)N(C)CCCC(=O)Nc2ccncc2)cc1	13.2	41.8*	-8.0	2.8	10.2	0.1	-1.2	19.1
CC(C)OC(=O)CSc1nc(N)c(C#N)c(-c2cccs2)c1C#N	31.2	44.7*	24.5	12.1	10.2	-8.6	5.0	25.2
Cc1nonc1CN(C)C(=O)CC1C(=O)NCCN1Cc1ccc(F)c(F)c1 (stereo not drawn)	7.2	-0.5	-1.9	-7.1	-8.4	-2.8	.	.
CC(=O)N1CCc2c(sc3c2c(=O)n(-c2ccccc2)c(=O)n3CC(=O)NCC2CCCO2)C1 (stereo not drawn)	5.3	7.6	11.2	9.6	-17.6	.	.	.
COC(=O)NCC(c1cccnc1)N1CCN(c2ccccc2)CC1 (stereo not drawn)	-3.4	1.3	-38.8	-25.7	-5.8	.	.	.
CC(C)[C@@H](CO)N(Cc1cn(Cc2ccccc2)nn1)S(=O)(=O)c1ccccc1Br	.	9.4	.	.	-17.1	.	.	.
Cc1onc(-c2ccccc2Cl)c1C(=O)Nc1cccc2cccnc12	38.6	43.0*	-93.3	-86.6	-2.6	-3.2	4.3	32.6
Cc1cnc(NC(=O)COc2ccccc2Cl)s1	-74.5	41.4*	-11.6	-28.7	34.3	-3.7	-27.5	4.2
C=CC1=CCN(S(=O)C(C)(C)C)[C@@H]1CCO (stereo partly drawn)	2.7	10.6	-13.9	-14.4	6.2	-1.5	.	.
CC(=O)c1cccc(NC(=O)C2Cc3c(-c4ccccc4Oc4ccccc4)ccnc3O2)c1 (stereo not drawn)	35.0	40.6*	-5.4	21.3	4.4	-3.5	-6.6	12.2
CN(C)c1ccc(/C=C/c2nc3ccccc3s2)cc1	40.7	68.6*	64.4*	55.6	53.5*	-4.6	51.6*	81.8*
O=C(NCCc1c[nH]c2ccccc12)C(=O)NCC(c1cccnc1)N1CCN(c2ccccc2)CC1 (stereo not drawn)	28.3	67.3*	21.4	16.1	27.6	.	0.3	33.8
S=C(NCC1CCCO1)N1CCN(c2nc(-c3ccc(Cl)cc3)cs2)CC1 (stereo not drawn)	4.3	59.4*	22.0	0.1	26.8	1.7	-1.3	28.2
COc1ccc(NC(=O)C2Cc3c(-c4ccncc4)ccnc3O2)cc1OC (stereo not drawn)	-4.2	4.1	-4.7	-0.8	11.2	-7.2	.	.
CCCCN(C(C)=O)c1ccc2c(c1)C1CC2CCN1C(=O)OCc1ccccc1 (stereo not drawn)	13.9	54.8*	22.6	15.7	17.2	-9.9	0.7	38.6*
O=C(CN1C(=O)c2ccccc2S1(=O)=O)c1ccc(Cl)cc1Cl	59.1	91.0*	62.0*	55.0	87.1*	2.3	70.5*	90.1*
CN(C)c1ccc(CNC(=O)CCc2ccc(S(=O)(=O)N3CCCCCC3)cc2)cc1	13.6	8.4	29.2	4.6	1.5	-5.2	.	.
CN(c1ccc(OCc2ccc([N+](=O)[O-])cc2)cc1)S(=O)(=O)c1ccccc1	-3.7	-5.1	4.7	-12.0	8.7	-2.4	.	.
CC(C)(C)c1ccc(-c2noc(CCC(=O)NC3CC3)n2)cc1	.	55.9*	.	.	.	.	-46.9	35.7
